Results filed as inconclusive are left out. Active and inactive are the calls of the source. Unless noted, the call rests on the fitted dose curve; in most records, active means well fitted inhibition curve with a large enough effect; inconclusive means small, poorly fitted or top-dose-only effect; inactive means flat fitted curve, though single readings scatter.

The text below walks through data of PubChem BioAssay (NCATS).

Assay [1] is described as follows: qHTS profiling for inhibitors of Plasmodium falciparum proliferation (AID 504749).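 Further: 0% = DMSO vehicle and full inhibition = artemisinin control; nearly all actives have a fitted effect of over 60% in size.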 As to conditions: P. falciparum in erythrocytes, SYBR Green DNA, 72 h, at 28.7 µM (top of the series). The method, boiled down: (§1)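 SYBR Green fluorescence (ex 485 nm, em 535 nm) reports parasite DNA after 72 h compound exposure of infected red cells at 0.3% parasitemia, 2.5% hematocrit; signal normalized to 0.29 uM artemisinin and vehicle wells.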

The next assay relates to 3D7. The assay is described as above. To be noted: P. falciparum in erythrocytes, SYBR Green DNA, 72 h; series mostly up to 28.7 µM. The method, boiled down:
as §1

The test system of another assay is 7G8. Described as above. As to conditions: P. falciparum in erythrocytes, SYBR Green DNA, 72 h; series mostly up to 28.7 µM. A digest of the protocol: as §1
The next assay concerns AA1029. Described as above. As to conditions: P. falciparum in erythrocytes, SYBR Green DNA, 72 h; series mostly up to 28.7 µM. A digest of the protocol: as §1
A further assay deals with AS120. The assay is described as above. As to conditions: P. falciparum in erythrocytes, SYBR Green DNA, 72 h; series mostly up to 28.7 µM. The method, boiled down:
as §1

For another assay, the system named is ATS189. The description is as above. To be noted: P. falciparum in erythrocytes, SYBR Green DNA, 72 h; series mostly up to 28.7 µM. The method, boiled down: as §1
Another assay has as its system ATS95. The assay is described as above. To be noted: P. falciparum in erythrocytes, SYBR Green DNA, 72 h; series mostly up to 28.7 µM. A digest of the protocol: as §1
The next assay concerns C2A. Described as above. As to conditions: P. falciparum in erythrocytes, SYBR Green DNA, 72 h; series mostly up to 28.7 µM. The method, boiled down:
as §1

In another assay the test system is CP185. The description is as above. To be noted: P. falciparum in erythrocytes, SYBR Green DNA, 72 h; series mostly up to 28.7 µM. A digest of the protocol: as §1
A further assay deals with CP191. The description is as above. As to conditions: P. falciparum in erythrocytes, SYBR Green DNA, 72 h; series mostly up to 28.7 µM. The method, boiled down: as §1
The subject of a further assay is CP192. Described as above. To be noted: P. falciparum in erythrocytes, SYBR Green DNA, 72 h; series mostly up to 28.7 µM. The method, boiled down: as §1
The next assay concerns CP194. The assay is described as above. As to conditions: P. falciparum in erythrocytes, SYBR Green DNA, 72 h; series mostly up to 28.7 µM. A digest of the protocol: as §1
The subject of a further assay is CP201. Described as above. To be noted: P. falciparum in erythrocytes, SYBR Green DNA, 72 h; series mostly up to 28.7 µM. The method, boiled down: as §1
Another assay deals with CP203. Described as above. As to conditions: P. falciparum in erythrocytes, SYBR Green DNA, 72 h; series mostly up to 28.7 µM. The method, boiled down: as §1
The test system of a further assay is CP211. The assay is described as above. To be noted: P. falciparum in erythrocytes, SYBR Green DNA, 72 h; series mostly up to 28.7 µM. The method, boiled down: as §1
Another assay has as its system CP215. The assay is described as above. As to conditions: P. falciparum in erythrocytes, SYBR Green DNA, 72 h; series mostly up to 28.7 µM. The method, boiled down:
as §1

A further assay relates to CP217. Described as above. To be noted: P. falciparum in erythrocytes, SYBR Green DNA, 72 h; series mostly up to 28.7 µM. A digest of the protocol:
as §1

A further assay deals with CP237. The assay is described as above. To be noted: P. falciparum in erythrocytes, SYBR Green DNA, 72 h; series mostly up to 28.7 µM. The method, boiled down: as §1
Assay [2] is described as follows: qHTS for identification of novel therapeutic agents for treatment of microphthalmiaassociated transcription factor (MiT) renal cell carcinoma (RCC) (AID 1963991; calls by dose curve; further: potency means the concentration at half of the fitted maximal effect). To be noted: CellTiter-Glo, 48 h; for z-score: stronger effect = lower value; for Potency: active = Z-AUC below -0.8 in all three lines. A digest of the protocol:
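Three TFE3-fusion RCC lines (UOK109, UOK124, UOK145), 500 cells/well in complete medium, were treated with MIPE 4.0 compounds for 48 hours at 37 C. Viability was by CellTiter-Glo luminescence, normalized to DMSO (100%) and empty wells (0%); curves fitted over 11 concentrations.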

Assay [3] is described as follows: qHTS drug screen for cell cycle checkpoint inhibitors in PARPi-resistant BRCA-mutant ovarian cancer cell lines. (AID 1963452; calls by dose curve). To be noted: PEO1/OlaR viability, CellTiter-Glo luminescence, 96 h, stronger effect = lower value. A digest of the protocol: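 PEO1, PEO4 and PEO1/OlaR ovarian cancer cells, 600 per well, exposed 96 h at 37C to a dilution series. Viability read by CellTiter-Glo luminescence, normalized to DMSO and empty wells; activity summarized as Z-AUC.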
On the technique in general: Quantitative high-throughput screening tests each substance at several concentrations.

[4] abbreviates: TFE3-RCC UOK109 viability, measured here: UOK109 Z-AUC.
[5] abbreviates: TFE3-RCC viability, measured here: UOK124 Z-AUC.
The mark [6] stands for this setting: TFE3-RCC viability, measured here: UOK145 Z-AUC.
The mark [7] stands for this setting: measured here: PEO1 parental Z-AUC.

As for `CC=CC1=C(C(=O)O)N2C(=O)[C@H](NC(=O)[C@H](N)c3ccc(O)cc3)[C@@H]2SC1`, the values for the activity, negative = inhibition in assay [1] (parasite line A) and in [1] (parasite line B) were -3.61% (inactive) and -5.72% (inactive), respectively. Besides, the Potency entry with 3D7, with 7G8, with AA1029, in the assay on AS120, in the assay with ATS189 and in the assay with ATS95 was “inactive” each time. The Potency entry with C2A, in the assay with CP185, with CP191, with CP192, with CP194 and in the assay with CP201 was “inactive” throughout. Moreover, the Potency entry in the assay with CP203, in the assay on CP211, with CP215, in the assay on CP217 and with CP237 was “inactive” in each case.

For the compound `CN(C)c1nc(Cc2ccc(NC(=O)c3ccc4ccccc4c3)cc2)nc(Cl)c1CC(=O)O`, the z-score in [2] (setting [4]) was determined as 0.743; in assay [2] (setting [5]) it was 0.693; in assay [2] (setting [6]), 0.756.

Turning to `O=C(Cc1ccc(-c2ccc(OCCN3CCOCC3)cc2)cn1)NCc1ccccc1`, the Z-AUC in assay [3] is -0.749 (inactive); in assay [3] (setting [7]), -0.848; in [3] (measured here: PEO4 Z-AUC) it was -1.63. Besides, in assay [2] (TFE3-RCC UOK109 viability), the Potency was 148 nM (active). For the same compound, the z-score in [2] (setting [4]) was -1.65; in assay [2] (setting [5]), -2.5; in assay [2] (setting [6]), -1.24.

As to `COC(=O)[C@]12CCC(C)(C)C[C@@H]1[C@@H]1C(=O)C=C3[C@@]4(C)C=C(C#N)C(=O)C(C)(C)[C@@H]4CC[C@@]3(C)[C@]1(C)CC2`, the Potency in assay [2] (TFE3-RCC UOK109 viability) was 1180 nM (active). The z-score in [2] (setting [4]) was -1.73; in assay [2] (setting [5]) it was -1.69; in assay [2] (setting [6]), -1.96.

Turning to `O=C(O)CO.[NH2-].[NH2-].[Pt+2]`, the z-score in assay [2] (setting [4]) worked out at 0.642; in assay [2] (setting [5]) it was 1.56; in assay [2] (setting [6]) it was 1.18. The results for the activity, negative = inhibition in assay [1] (parasite line A) and in [1] (parasite line B) were 12% (inactive) and 15.6% (inactive), respectively. Also, the Potency result with 3D7, in the assay with 7G8, with AA1029, in the assay with AS120, in the assay on ATS189 and in the assay with ATS95 was “inactive” throughout. For the same compound, the Potency result in the assay on C2A, in the assay with CP185, with CP191, with CP192, in the assay on CP194 and in the assay on CP201 was “inactive” in each case. Further, the Potency entry in the assay on CP203, in the assay on CP211, with CP215, with CP217 and with CP237 was “inactive” each time.

As to `Cc1nc2cnc3ccc(C#Cc4cccnc4)cc3c2n1-c1ccc(C(C)(C)C#N)cc1`, the results for the Z-AUC in assay [3], in [3] (setting [7]) and in [3] (measured here: PEO4 Z-AUC) were -0.114 (inactive), -0.259 and -0.412, respectively. For the same compound, the Potency in [2] (TFE3-RCC UOK109 viability) was 118 nM (active). For the same compound, the z-score in [2] (setting [4]) is -1.96; in assay [2] (setting [5]), -4.34; in assay [2] (setting [6]), -2.15.

For the compound `COc1c(N2C[C@@H]3CCCN[C@H]3C2)c(F)cc2c(=O)c(C(=O)O)cn(C3CC3)c12`, the Z-AUC in assay [3] was 0.687 (inactive); in assay [3] (setting [7]), 0.58; in [3] (measured here: PEO4 Z-AUC), 1.15. Also, the z-score came out at 0.422 in [2] (setting [4]), 1.3 in assay [2] (setting [5]) and 1.53 in assay [2] (setting [6]). The activity, negative = inhibition was -20.4% (inactive) in assay [1] (parasite line A) and -3.01% (inactive) in [1] (parasite line B). Further, the Potency entry with 3D7, in the assay with AA1029, in the assay on AS120, with ATS189, in the assay with ATS95 and in the assay with C2A was “inactive” throughout. Besides, the Potency entry in the assay on CP185, in the assay on CP191, with CP192, in the assay on CP194, in the assay on CP201 and in the assay with CP203 was “inactive” in each case. Further, the Potency entry with CP211, in the assay with CP215 and in the assay with CP217 was “inactive” each time.
